Reference: ChEMBL document CHEMBL4513216, “Probing the Open Global Health Chemical Diversity Library for Multistage-Active Starting Points for Next-Generation Antimalarials” (ACS Infect Dis, 2020)
Screen size: about 69,000 compounds; about 8,600 (12%) showed an effect of 50% or more. The entries come from a sample that favours strong results as a whole.

Test system: Plasmodium berghei
Test: Screen against P. berghei liver stage (PbLuc), transformed with Luciferase, at 10uM
Format: functional, HepG2
Conditions: tested at 10 uM

| SMILES | INHIBITION [%] |
| --- | --- |
| Cc1ccc(SCCCNC(=O)c2cn(C3CCC(N)CC3)nn2)cc1 (stereo not drawn) | -164 |
| NC(=O)C1CN(C(=O)Nc2cc(Cl)cc(Cl)c2)CCO1 (stereo not drawn) | 88.4 |
| COc1ccc(CN2C[C@@H]3C(CC(=O)N4CCCC4)[C@@H]3C2)cc1 (stereo partly drawn) | 17.4 |
| CCN(CC)Cc1cc(=O)n2c(n1)CN(S(=O)(=O)C1CC1)CCC2 | -3.26 |
| CN1CCN(CC2(O)CCCN(S(=O)(=O)c3cn[nH]c3)CC2)CC1 (stereo not drawn) | 29.6 |
| Cc1cc(C(=O)NC2CCCc3c2cnn3-c2cccc(C)c2C)[nH]n1 (stereo not drawn) | 91 |
| CCOC(=O)CNC(=O)NCc1cccn1Cc1ccc(F)cc1 | 16.8 |
| Cc1ccsc1C(O)CNS(=O)(=O)Cc1ccc(F)cc1 (stereo not drawn) | 9.96 |
| CCOCCCNC(=O)c1nc2c(s1)CCCN2c1ccc(C)nn1 | 35.8 |
| c1cn(-c2cnc(C3CCNCC3)cn2)cn1 | 26.8 |
| CCN1CCC2(CCN(c3ncccn3)CC2)C1=O | -12.2 |
| Cn1nc2c(cc1=O)CN(c1ncnc3ccsc13)CC2 | 34.6 |
| Cn1nc(C2CNCCO2)cc1CCOc1ccc(Cl)cc1 (stereo not drawn) | 16.5 |
| COc1ccc(F)c(CN2CCCC(O)(CNCc3ccon3)C2=O)c1 (stereo not drawn) | 52 |
| O=C1CC(c2ccncc2)c2c(sc3c2CCCC3)N1 (stereo not drawn) | 20.4 |
| CCOc1ccnc(N2CCN(C(=O)c3ccoc3)CC2)n1 | 23.7 |
| CCN1CCN(Cc2c(-c3ccco3)[nH]c3ncccc23)CC1 | 29.3 |
| CCOC(C)c1noc(CN2CCN(Cc3cccnc3)CC2)n1 (stereo not drawn) | 34.4 |
| CCCc1cc(C(=O)N2C[C@H](O)[C@@H](N3CCCC3)C2)ccn1 | 55.2 |
| COCc1nc2cc(NCc3csc(C)n3)ccc2o1 | 14.9 |
| Cc1nc2ccc(C(=O)N3CCC(COc4ccccn4)CC3)cc2[nH]1 | -6.73 |
| O=C(c1cnn(-c2ccccc2)n1)N1CCCC(n2cccn2)C1 (stereo not drawn) | 33.8 |

| SMILES | INHIBITION [%] |
| --- | --- |
| CCN(c1ccsc1C(=O)N1CCCCC1)S(=O)(=O)c1ccccc1 | -10.8 |
| Cn1nnc2c1CCN(Cc1ccoc1)C2COCc1ccccc1 (stereo not drawn) | -6.39 |
| CCC(CC)(CNC(=O)OC(C)(C)C)NC(=O)C1CCOCC1 | -50.8 |
| Cc1ccc(CNCc2cccc3cccnc23)c(OC2CCOC2)c1 (stereo not drawn) | -62.1 |
| CN(C)c1cc(C(=O)NCCc2nnc(-c3ccco3)[nH]2)ccn1 | 17.4 |
| Cc1nc(N2CCN(C)CC2)ncc1C(=O)N1CCCCC1 | 36.6 |
| CC(C)(C)C(=O)NCCc1cc(N2CCOCC2)nc(NC2CC2)n1 | 30.15 |
| COc1nn(C)c2c1CCCN(C(=O)COc1ccccc1)C2 | -15.7 |
| CNC(=O)[C@H]1CC[C@@H]2[C@@H](CCN2c2ncccn2)O1 | 47.5 |
| CC(=O)c1c(F)cccc1N1CCC(Cc2cccnc2)CC1 | 83.4 |
| O=C(C1CCC2(CCN(CC3CCOCC3)CC2)O1)N1CCCC1 (stereo not drawn) | 1.34 |
| CCC(NC(=O)CC1CCN(C(C)C)CC1)c1cn2cccnc2n1 (stereo not drawn) | 51.3 |
| Cc1nn(C)c(C)c1C(=O)N1CCN(C(=O)CCC2CCCCC2)CC1 | 28.7 |
| Cc1ccc(CN(CCCN2CCOCC2)Cc2cncn2C)o1 | 30.4 |
| Cc1ncc(CN(C)C(=O)Nc2cccc(N3CCOC3=O)c2)s1 | 28 |
| Cc1nccn1-c1ccc(N2CCC(NC(C)C(C)C)CC2)cc1 (stereo not drawn) | 25.8 |
| Cc1noc(C)c1C(=O)Nc1ccc2ncn(CC(C)C)c(=O)c2c1 | 29.9 |
| CCCS(=O)(=O)NCC(O)c1c(Cl)cccc1Cl (stereo not drawn) | 0.87 |
| COc1cc(C2(C(=O)NC3CCN(C4CC4)CC3)CC2)ccc1C | 51.5 |
| CCN1CCc2c(sc3c2C(=O)NC(C=Cc2ccco2)N3)C1 (stereo not drawn) | 49.9 |
| COC(=O)CCCC(=O)N1CCCCC1c1ccc(F)cc1 (stereo not drawn) | 34.1 |
| CC(=O)N1CCC(c2nccnc2-c2ccc(F)c(F)c2)CC1 | 26.8 |

| SMILES | INHIBITION [%] |
| --- | --- |
| Cc1cnc2[nH]c(C(F)(F)F)c(CN3CCCC(CO)C3)c2c1 (stereo not drawn) | 50.8 |
| Cc1cc(C(=O)N2CCOC(c3nc(C(C)C)n[nH]3)C2)no1 (stereo not drawn) | 25.1 |
| Cc1noc(C(C)N2CCN(Cc3noc(C4CC4)n3)CC2)n1 (stereo not drawn) | 37.4 |
| CC(C)c1ncncc1C(=O)N1CCN(Cc2cccnc2)CC1 | 31.9 |
| Cc1ccc(Nc2nccc(C3CCN(CC(N)=O)C3)n2)nc1 (stereo not drawn) | 88.1 |
| Cc1nc(CN2CCCC2c2noc(C3CC3)n2)oc1C (stereo not drawn) | 49.35 |
| CCOc1ccc(C(=O)Nc2ccn(CC)n2)cc1 | -125 |
| CSCc1cccc(S(=O)(=O)NCc2cnn(C)c2C)c1 | 78.3 |
| CCOCCN1CCN(Cc2nnc(C3CC3)o2)CC1CC (stereo not drawn) | 0 |
| O=C(c1ccc[nH]1)N1C[C@H]2CN(Cc3cccc(F)c3)C(=O)[C@H]2C1 | 8.53 |
| CCN1CCN(CCNC(=O)c2ccn(-c3ccc(F)cc3)n2)CC1 | 60.2 |
| CN1CCN(Cc2c(Cl)ccc(O)c2Cl)CC1C(=O)O (stereo not drawn) | -27.6 |
| O=C1CCCN1Cc1ncn2c1CN(Cc1cccs1)CCC2 | 21.8 |
| CC(c1ccccc1Cl)N(C)Cc1nc2c(cnn2C)c(=O)[nH]1 (stereo not drawn) | 16.165 |
| COCc1cc(N2CCc3onc(-c4cccc(OC)c4)c3C2)ncn1 | 82.2 |
| COc1cccc(OCC2CCCN(C(C)=O)C2)c1 (stereo not drawn) | -20.9 |
| c1cnc2[nH]c(C3CCCC3)c(CN3CCCCC3)c2c1 | -2.11 |
| CSc1ccc(NC(=O)Nc2ccc3c(c2)N(S(C)(=O)=O)CC3)cc1 | 49 |
| O=C(NCc1ccccc1)N1Cc2nc(COCC3CC3)oc2C1 | 44.2 |
| CCSc1ccc(C(=O)N2CCCCC2C(=O)N2CCCC2)cn1 (stereo not drawn) | 20.4 |
| Cc1cc(NCCC(=O)NC2CCS(=O)(=O)C2)nc(-c2ccncc2)n1 (stereo not drawn) | 15.7 |
| COC(=O)CCNC(=O)c1cnc(Cc2ccc(F)cc2)s1 | 18.3 |

| SMILES | INHIBITION [%] |
| --- | --- |
| Cc1noc(C2CCCCN2C(=O)NC2CCCC2)n1 (stereo not drawn) | -43.4 |
| Cc1nc(CN2C[C@@H]3CN(C(=O)C4CC4)C[C@@H]3C2=O)cs1 | 42.6 |
| CN(Cc1cscn1)C1CCCN(c2cccnn2)C1 (stereo not drawn) | 15.5 |
| CC(O)CN1CCC(CNCc2ccccc2F)CC1 (stereo not drawn) | -34.365 |
| COc1ccc(CN2C[C@H]3CC[C@@H](C2)N(S(C)(=O)=O)C3)cc1 | 15.7 |
| CSCC(=O)N1CCCC(CO)(CC2CC2)C1 (stereo not drawn) | 41.2 |
| N#Cc1ccccc1CN1CCC2(CC1)CC(c1ccccc1)C(=O)N2 (stereo not drawn) | 62.8 |
| COc1ccc(N2CCN(C(=O)NC(C)c3nncn3C)CC2)cc1 (stereo not drawn) | 19.4 |
| Cn1cc(CN2CCc3c(nc(-c4ccccn4)[nH]c3=O)C2)cn1 | 26.7 |
| CCOCCNC(=O)C(CCSC)NC(=O)c1ccc2ccccc2n1 (stereo not drawn) | 60.8 |
| CNC(=O)c1cc(C)n(-c2cccc(OC)c2)c1C | -3.2 |
| CC(C)C1CN(C(=O)c2cc(=O)[nH]c(=O)[nH]2)CCC(=O)N1CC1CC1 (stereo not drawn) | 9.35 |
| Cc1noc(-c2ccc(N(C)Cc3nccs3)nc2)n1 | 1.79 |
| CS(=O)(=O)NCC1CCCCN1C(=O)c1ccsc1 (stereo not drawn) | 59.5 |
| O=C(c1cccnc1N1CCOC(c2ccc(F)cc2)C1)N1CCCC1 (stereo not drawn) | 45.1 |
| COc1cccc(CN(C)c2ncc(C(N)=O)cc2Cl)c1 | 26.9 |
| O=C(NCCC1CCN(CC(F)(F)F)CC1)C1COCCO1 (stereo not drawn) | 21.8 |
| COC(=O)CCC(=O)N1CCCC2(CCCN2Cc2cccc(F)c2)C1 (stereo not drawn) | 37.6 |
| Cc1nn(C)c(C)c1C1CCCN1Cc1nc(C)c2ccccc2n1 (stereo not drawn) | 12.7 |
| Cn1nnnc1SCC(=O)N1CCN(C(=O)C2CC2c2cccs2)CC1 (stereo not drawn) | -40.4 |
| COc1ccc2c(c1)C1(CCN(Cc3nccs3)CC1)N(C)CC2 | 51.3 |
| c1csc(-c2noc(C3CNC3)n2)c1 | 58.1 |

| SMILES | INHIBITION [%] |
| --- | --- |
| Cc1csc(N2CCCN(C(=O)c3occc3C)CC2)n1 | 46.2 |
| Cc1noc(C(C)N2CCN(Cc3nnc(C4CC4)o3)CC2)n1 (stereo not drawn) | -19.6 |
| N#CC1(NC(=O)COC(=O)Cc2cc(Cl)c3c(c2)OCCO3)CCCC1 | 38.9 |
| CNC(=O)[C@@]12CCO[C@@H]1CCN(S(=O)(=O)c1ccccc1)C2 | 42.7 |
| c1csc(CN2CCC3(CC2)CCN(CC2CC2)CC3)n1 | 23.3 |
| Cc1c(Cl)cccc1NC(=O)c1nc[nH]n1 | -1.16 |
| CCc1cnc(NCC(C)Oc2cccnc2)nc1 (stereo not drawn) | -5.19 |
| CCc1ccc(C(=O)N2CCC(N(C)C(=O)OC(C)(C)C)C2)o1 (stereo not drawn) | 71.2 |
| Cc1noc(C)c1-c1ccc(C2CCCN2CCC(N)=O)nc1 (stereo not drawn) | 30.4 |
| Cn1cc(CN2C[C@H]3CCC[C@@H](CNc4nccn4C)[C@H]3C2)cn1 | 23.1 |
| Cc1nnc(CN(CCc2ccccc2)C2CCN(C)CC2)s1 | 4.12 |
| Cc1cc(C(=O)N2CCCC(n3cncn3)C2)c(C)n1CC1CC1 (stereo not drawn) | -41.6 |
| CN1CCO[C@@H]2CN(C(=O)c3ccc4ncccc4c3)CC[C@@H]2C1 | 58.4 |
| COCC(=O)N1CCCN(Cc2cc(O)c3ccccc3n2)CC1 | 32.1 |
| CCC(c1ccccc1)S(=O)(=O)CCO (stereo not drawn) | 61.8 |
| COc1cc(NC2CCN(C3CCS(=O)(=O)CC3)CC2)ncn1 | -15 |
| Cc1ccc(CN2C(=O)CCC23CCC(NC2CCOC2)CC3)cc1 (stereo not drawn) | 35.8 |
| Cc1ccc(-c2nc(CC(=O)N3CCN(c4cnccn4)CC3)cs2)o1 | -11.4 |
| COc1ccc(CN2CCC3(CCCN(c4ncc(F)cn4)C3)C2)cc1 (stereo not drawn) | 74.2 |
| Cn1cc(C2CC(=O)NC23CCN(Cc2cccc(F)c2)CC3)cn1 (stereo not drawn) | -1.36 |
